About 83,000 compounds went through this panel and 20% of them were active in at least one assay; those are over-represented in the sample as a whole.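 Single-concentration screen, 48 h exposure, 96-well plates. Endpoint: percent growth. Below 10 = active.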 A number with no mark means an inactive call. The source made the active and inactive calls.
What follows are molecules tested on HOP-92 NSCLC (assay: NCI-60 one-dose screen, 48 h (100 = growth as untreated, 0 = no growth, -100 = all killed)). Conditions: 10 µM unless noted.

Structure (SMILES)	growth
CCNc1nc(Cl)nc(NCC)n1	65.1%
CCOP(=O)(NC[C@H]1O[C@](O)(CO)[C@@H](O)[C@@H]1O)OCC	93.1%
CCCc1cc(O)c2c3c(c(=O)oc2c1)CN(C)CC3	81.6%
CCCCN1CCCC[C@@H]1C(=O)N[C@H](C(=O)N(C)[C@H](CCc1nc(C(=O)N[C@@H](Cc2ccccc2)C[C@H](C)C(=O)OC)cs1)C(C)C)[C@@H](C)CC	22.2%
O=C([O][Hg][CH2]C1COCC([CH2][Hg][O]C(=O)c2ccccc2)O1)c1ccccc1 (stereo not given)	77%
CN[C@]1(c2ccccc2Cl)CCCC[C@H]1NCCCN1CCN(C)CC1	79.1%
Cn1cc(-c2csc(-c3cn(CCN4CCOCC4)c4ccc(F)cc34)n2)c2cccnc21	27.2%
CC(C)CCC1(CCCl)C(=O)NC(=O)NC1=O	91.2%
O=C(CCCC1CCCCC1)OCC(Cl)(Cl)Cl	77.5%
COC(=O)CC12CC(NC(=O)c3csc([C@@H](C[C@H](C(C)C)N(C)C(=O)[C@@H](NC(=O)[C@H]4CCCCN4C)C(C)C)OC(C)=O)n3)(C1)C2	35.7%
C#Cc1ccc2c(c1)C(c1ccccc1)=NCC(=O)N2C	72.2%
COc1cccc2c1c(C(=O)C(=O)Nc1ccn[nH]1)cn2Cc1ccc(F)cc1	87%
Clc1cccc(Cl)c1Cl	113%
O=c1[nH]cc(N(CCCl)CCCl)c(=O)[nH]1	2.65% (active)
CC(C)(N)Cc1ccccc1	87.8%

— PubChem BioAssay (NCI)
